The supplement of paper PMC6555819

Test system: VDR:RXRa (NR concentration 270 nM, RXRa partner concentration 90 nM)
Experiment: PBM binding z-score (relative to random genomic background probes); higher = stronger binding; sequences stand for … in GC…GCGATTGACAGCGTAGAATGAAGG
Description: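 Protein-binding microarray (Agilent 4x180K custom design, double-stranded 60-nt probes: 5' GC cap, 34-nt variable region, 24-nt constant primer region; full probe sequence given). Purified or IVT nuclear receptor:RXRα heterodimers (3:1 NR:RXRα, mostly 270:90 nM) or homodimers were incubated for 1 h in PBS with 2% milk and no ligand, then detected with Alexa488 antibodies. Fluorescence from o1-orientation probes (~5 replicates averaged) was converted to z-scores against 500 random hg19 background probes. Variable regions are seed direct-repeat (DR0–DR5) sites, all their single-nucleotide variants and half-site ablations.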

Sequence | PBM binding z-score
GAAACAGGGTCAAGGCCAGAGTACGCGTATTGAT | 4.6
GGAACGAGGGCATTGGAGTTGATAGCATGGCGAT | 2.6
TCTTGTTGATCAATAGAGGTTAAGAAAGTGCGCT | 1.69
CAAACTAGGTCTCCGGAAGGTCAAAGTCCGCATG | 3.06
TCATATAGGTAAAAGGTAAAAGTCGGTGTGGTAA | 1.33
ACAGATAGGTGATGAAGGTAACTCAGGCTATCAT | 0.219
CGAACGAGGGCATGAGTTCATAGCAAATGCCGAT | 5.62
CGTCCAAGGTCATTGCTAGGTCAGTGAAAGCATT | 5.53
CAAACTAGGTCACCGGAGGGTCAAAGTCCGCATG | 5.82
CCTTACGGGTCACTCCAGGTTATTGCATCGGAGT | 4.46
GCTATTAGTTGAAAGGGCGACCGAATGATTCTCG | -0.17
ACTAGCAGGCCAAGCTTGGGTCACTCAAACAAAG | 0.122
ATCTCTAGGAAAAGTTCAGTGAAAGATCGATAGA | 1.2
AGTCAAAGTTCACTAGGTAACTTAAGATTCAGCT | 3.88
ACTAGCAGGCCAAGGGTCACTGAAGATTAGTCCG | 2.81
CCAGACAGGTGAGAAGGAAACTCAGCCTCGATTA | -0.211
CCTACTGAGCCAAAGGTCATTGATTCCAATGCTC | 4.81
GCTATTAGTTGAAAGAGCAACCGAATGATTCTCG | -0.419
TGAATGAGCTTAAAGATCAGGGAACGTGGCGTCG | -0.548
GCTAGCAGGCCATTTGCGTCACTCAATGACGGGC | -0.801

Sequence | PBM binding z-score
TCTTGTAGATCAATAGAGGTTATGAAAGTGCGCT | 1.92
CCTATTAGTTGACCATATGGGCAACCGAAGCTCG | 0.234
CCTGCTAGGTCATGGACAGCTAATCTACAGTATG | 1.56
TGATATAGGTAAAAGGTGAAAGTCGGTGTGGTAA | 1.33
AACGAAAGGTCGTGAGGTGAGTATACAGAAAGGC | 3.68
TCCTATAGGTAAAAGGTGAAAGTCGGTGTGGTAA | 1.17
ATCGAAAGGTCGTGAGGTGAGTATACAGAAAGGC | 3.69
CGTACAAGGTCAAGGTCAGTGAAAGAGACTCGAA | 4.98
CCTTACGGGTCACTCCAAGTTATAGCATCGGAGT | 2.82
CTCGAAGGGTCGGTTGAGGTGAGTATACGGATAA | 1.25
CCAGACAGGTGAAAGGTAATTCAGTCTGGTACGC | 0.632
TCAGACAGGTGAAGGTAACTCAGGTACGCAGTCG | 0.943
AGAATGCGGTTACCAAAGATCAGGGAAACGCTTG | -0.612
TCATATAGGTAACTGCTAGGTGAAAGTCCGATCT | 0.632
CCTACTGGGCAATCAGGTCATTGATATCAACGTT | 2.83
GCTATTAGATGAAAGGGCAACCGAATGATTCTCG | 0.125
CCTGCTAGGTCAATGGTCAGTTAAAGCAGCTCGC | 0.89
AGTCAAAGTTCGCTAGGTAACGTAAGATTCAGCT | 0.489
GCTAGATGGTCAGTAAAAGGTCACACACCGGTCG | 3.91
AGAATGAGGTTATACGTAGATCAGGTAAGAAAGT | 1.58
